“And” between values parts separate entries of the source, which are not always exact repeats. Identical values can stand only once. The campaign covered roughly 1,100 compounds. About 160 (15%) were called active. Inconclusive results (about 36%) are left out. Calls come from the whole dose curve; as a rule, active = well fitted inhibition curve with a large enough effect; inconclusive = small, poorly fitted or top-dose-only effect; inactive = no such curve, though single readings can be large or run the other way. Only a sample is shown. Where a call stands in place of a potency, no number is given.
Potency is the fitted concentration of half-maximal effect.

The target of the assay is ATP-dependent DNA helicase Q1 (Homo sapiens) (UniProt P46063). The assay is described as follows: Confirmation qHTS Assay for Inhibitors of RecQ-Like Dna Helicase 1 (RECQ1) - Round 2 Cherry Picks. Note: nearly all actives have a fitted effect of over 50% in size. The settings on record: recombinant RECQ1 DNA unwinding, red fluorescence; series mostly up to 119 µM. An excerpt: Survival of cells and the faithful propagation of the genome depend on elaborate mechanisms of detecting and repairing DNA damage. Treatment of advanced cancer relies on radiation therapy or chemotherapy, which kill cancer cells by causing extensive DNA damage. It is often found, that cancer cells develop resistance to therapy through enhanced activity of DNA repair functions; this has led to an increased interest in developing drugs that interfere with DNA repair, which could sensitize cancer cells to conventional therapy. This validation qHTS assay pertains to human RECQ1, which is important in resolving abnormal DNA structures formed during replication or homologous recombination. Shutting down the expression of RECQ1 leads to chromosomal instability and higher radiation sensitivity in cultured cells. […] The validation assay was a fluorescence quenching based kinetic qHTS for RECQ1 Helicase DNA unwinding. The activity was measured as ATP-dependent separation of a 20-bp DNA duplex extended by 30-nt single-stranded tails (forked duplex). The forked DNA substrate was tagged with rhodamine fluorophore (carboxytetramethyl rhodamine, TAMRA) and BHQ-2 (Black Hole Quencher 2) dark quencher. Strand separation results in an increase in the fluorescence of TAMRA (excitation 525 nm, emission 598 nm). This substrate construct operates in a red-shifted region where very few compound library members have been noted to fluoresce (PubChem AIDs 593 and 594). An additional feature of the assay is the inclusion of 2.5 ug/ml poly (dIdC), to reduce interference by compounds such as DNA intercalators, a major source of false inhibitors. NIH Chemical Genomics Center [NCGC] NIH Molecular Libraries Probe Centers Network [MLPCN] MLPCN Grant: MH087284-01 Assay Submitter (PI): Opher Gileadi, Structural Genomics Consortium, University of Oxford
ATP-dependent DNA helicase Q1 (Homo sapiens), sequence (P46063 whole entry, looked up): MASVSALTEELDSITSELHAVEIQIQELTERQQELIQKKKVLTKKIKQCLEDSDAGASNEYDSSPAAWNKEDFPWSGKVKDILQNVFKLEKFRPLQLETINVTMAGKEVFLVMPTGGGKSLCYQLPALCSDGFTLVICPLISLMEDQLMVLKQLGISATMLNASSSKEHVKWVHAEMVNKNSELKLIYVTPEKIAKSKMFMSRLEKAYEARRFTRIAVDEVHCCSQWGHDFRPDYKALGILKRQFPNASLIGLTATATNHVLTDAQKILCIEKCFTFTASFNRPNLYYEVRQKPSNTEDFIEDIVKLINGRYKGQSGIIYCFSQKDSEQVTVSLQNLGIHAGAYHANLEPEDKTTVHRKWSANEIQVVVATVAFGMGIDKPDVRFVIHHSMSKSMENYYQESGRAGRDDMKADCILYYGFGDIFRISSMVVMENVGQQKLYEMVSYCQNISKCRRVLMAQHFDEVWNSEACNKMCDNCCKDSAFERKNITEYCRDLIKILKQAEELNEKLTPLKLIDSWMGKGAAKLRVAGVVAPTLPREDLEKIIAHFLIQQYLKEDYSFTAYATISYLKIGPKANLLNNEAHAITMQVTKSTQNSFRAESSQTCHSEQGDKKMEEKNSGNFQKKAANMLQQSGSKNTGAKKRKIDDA
Three uL of reaction buffer (25 mM Tris-HCl (pH 8.0), 5 mM NaCl, 2 mM MgCl2, 1mM DTT, 0.01% Tween- 20, and 2.5 ug/ml poly(dI-dC), including enzyme (50 nM RECQ1T1), were dispensed into a 1536-well Greiner black assay plate via solenoid-valve based nanoliter dispensers. Compounds (23 nl each in columns 5-48) and control (23 nl each in column 2 as dose-response) were transferred via a Kalypsys pintool equipped with a 1536-pin array. The plates were incubated for 15 min at room temperature, and then 1 ul of substrates (200 nM DNA and 2 mM ATP, final concentrations) was added to start the reaction. The plate was transferred into a ViewLux high-throughput CCD imager where the reaction progress was measured in a discontinuous kinetic mode (two reads spaced 2 hours apart, with intermediate room temperature incubation of the covered assay plate) by using standard red-fluorescence optics (excitation filter 525 nm, emission filter 598 nm). Enzyme-free and vehicle (DMSO) controls were included for signal normalization.
(In general: qHTS replaces the single test concentration by a dilution series.)
Turning to `CCC(c1nnnn1Cc1ccco1)N(Cc1cc2cc(OC)ccc2[nH]c1=O)C1CCCCC1` (stereo not drawn), the Potency result was “inactive”.
Take `COc1cccc(NC(=S)C(C#N)=C2N(C)c3ccccc3N2C)c1`: the Potency result is “inactive”.
The result for `COc1c(O)cc2oc(-c3ccc(O)c(O)c3)cc(=O)c2c1O` reads 4.47 µM (active) and 2 µM (active); that for `O=C(CSc1ccc(-c2ccco2)nn1)NCc1ccc2c(c1)OCO2`, “inactive”; that for `CC(C)C1N=C2c3ccccc3N=C(SCC(=O)c3ccc(O)c(O)c3)N2C1=O` (stereo not drawn), 3.16 µM (active).
Regarding `CC(Oc1cccc(NC(=O)c2cccs2)c1)C(=O)c1ccccc1` (stereo not drawn), the Potency entry was “inactive”.
With `NC1=NC(=O)C(Cc2cccc(Cl)c2Cl)S1` (stereo not drawn), the Potency result was “inactive”.
With `O=C1c2ccccc2C(=O)N1Cc1cc(-c2ccccc2Cl)no1`, the Potency entry was “inactive”.
As for `COC(=O)Cc1cc(=O)n(-c2nc3ccccc3s2)[nH]1`, the Potency entry was “inactive”.
As for `Cc1cccc(-n2nc3c(c2NC(=O)c2ccc(Br)o2)CSC3)c1C`, the entry is “inactive”.
The result for `COc1cc(C(=O)NCc2nnc(SCC(=O)Nc3nc4ccc(C)cc4s3)o2)cc(OC)c1OC` reads “inactive”; that for `COCCNC(=O)Nc1ccc2nc(-c3ccco3)c(-c3ccco3)nc2c1`, “inactive”; that for `CC(C)Cn1c(N)c(C(=O)NCc2cccs2)c2nc3ccccc3nc21`, “inactive”.
Turning to `COc1ccc(/C(N)=N/OC(=O)CCCc2ccccc2)cc1`, the Potency result is “inactive”.
As for `Cc1ccnc2nc(C(=O)Nc3nnc(-c4ccccc4)o3)nn12`, the entry is “inactive”.
On to `COc1ccc(OCC(=O)Nc2nnc(-c3ccco3)s2)cc1`, for which the Potency entry is “inactive”.
In the case of `CCC(C)Cn1c(O)cc2nn(-c3nc4ccccc4s3)c(=O)c-2c1C` (stereo not drawn), the Potency result is “inactive”.
With `CN1C(=O)/C(=C/c2ccco2)SC1=Nc1cccc(C(=O)O)c1`, the Potency entry was “inactive”.
The result for `CCc1cc(C(c2ccccc2OC)N2CCOCC2)c(NC(=O)c2ccccc2)s1` (stereo not drawn) reads “inactive”; that for `Cc1ccc(Cc2cnc(N)s2)o1`, “inactive”.
The result for `CCN(CC)c1ccc2oc(=O)c(C)nc2c1` reads 50.1 µM (active); that for `O=C(NCCCN1CCCCCC1)c1ccc(N2CCCC2=O)cc1`, “inactive”; that for `c1ccc2c(NC3C4CC5CC(C4)CC3C5)nc(N3CCOCC3)nc2c1` (stereo not drawn), “inactive”.
For the compound `O=C(CN1CCN(c2ccc(O)cc2)CC1)Nc1cc(S(=O)(=O)N2CCOCC2)ccc1Cl`, the Potency entry was “inactive”.
As for `CCc1ccc2nc3sc(C(=O)Nc4nnc(CC)s4)c(N)c3cc2c1`, the figure is 39.8 µM (active).
As for `COc1ccc(Cl)cc1C(=O)NNC(=S)NC(=O)/C=C/c1ccco1`, the Potency entry is “inactive”.
As for `Oc1ccc(N=Cc2sc3ccccc3c2Cl)cc1`, the entry is “inactive”; as for `COc1ccc2[nH]c3c(C)c4cc[n+](C)cc4c(C)c3c2c1`, 2.51 µM (active); as for `CCCCOC(=O)c1ccc(NC(c2ccc(C)cc2)P(=O)(OC)OC)cc1` (stereo not drawn), “inactive”.
With `COc1ccc(NC(=O)CSc2nc(NS(=O)(=O)c3ccc(C)cc3)cc(=O)[nH]2)cc1`, the Potency entry was “inactive”.
As for `COC(C(=O)Nc1ccc(S(=O)(=O)Nc2ccc(C)c(C)c2)cc1)c1ccccc1` (stereo not drawn), the entry is “inactive”; as for `O=C(NCCN1C(=O)S/C(=C\c2cccnc2)C1=O)c1ccc(S(=O)(=O)N2CCCC2)cc1`, “inactive”.
As to `Oc1c(C=Nc2cccc3nsnc23)ccc2ccccc12`, the Potency is 39.8 µM (active).

Source of the values: PubChem BioAssay AID504841 (National Center for Advancing Translational Sciences (NCATS), 2011).
